Among the data in PubChem BioAssay (NCATS) are Potency values, retold here.

A short description of test [1]: qHTS for Inhibitors of the Functional Ribonucleoprotein Complex (vRNP) of Lassa (LASV) Arenavirus: LASV Primary Screen - GLuc reporter signal (AID 1347082; calls by dose curve; tested in HEK293 reporter line; further: nearly all actives have a fitted effect of over 60% in size). In general terms: In qHTS, concentration-response curves come from the screen itself.
Test [2] is described as follows: qHTS for Inhibitors of the Functional Ribonucleoprotein Complex (vRNP) of Lassa (LASV) Arenavirus: Viability assay - alamar blue signal for LASV Primary Screen (AID 1347083; calls by dose curve; tested in HEK293 reporter line; further: nearly all actives have a fitted effect of over 80% in size).
A short description of test [3]: qHTS for Inhibitors of the Functional Ribonucleoprotein Complex (vRNP) of Lymphocytic Choriomeningitis Arenaviruses (LCMV): Viability assay - alamar blue signal for LCMV Primary Screen (AID 1347085; calls by dose curve; tested in HEK293 reporter line; further: nearly all actives have a fitted effect of over 80% in size).
In test [4] the target is Nucleoprotein (Lymphocytic choriomeningitis virus (strain Armstrong)) (UniProt P09992). Description: qHTS for Inhibitors of the Functional Ribonucleoprotein Complex (vRNP) of Lymphocytic Choriomeningitis Arenaviruses (LCMV): LCMV Primary Screen - GLuc reporter signal (AID 1347086; calls by dose curve; further: nearly all actives have a fitted effect of over 70% in size).
Test [5] in a line: qHTS of pediatric cancer cell lines to identify multiple opportunities for drug repurposing: Primary screen for TC32 cells (AID 1347089). Further: nearly all actives have a fitted effect of over 60% in size. Summed up: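 A viability screen of TC32 cells was run over 48 h, with primary MIPE doses spanning 0.78 nM–46 µM and NPC doses 0.59 nM–46 µM. ATP luminescence (CellTiter-Glo) served as the read-out.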
A short description of test [6]: qHTS of pediatric cancer cell lines to identify multiple opportunities for drug repurposing: Primary screen for DAOY cells (AID 1347090). Further: nearly all actives have a fitted effect of over 55% in size. Summed up:
(§1)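 Eight- or eleven-point concentration series, 48 h treatment at 37 degrees C in growth media; readout CellTiter-Glo luminescence. Potency and efficacy were taken from the concentration-response curves.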

Test [7] can be described thus: qHTS of pediatric cancer cell lines to identify multiple opportunities for drug repurposing: Primary screen for SJ-GBM2 cells (AID 1347091). The essentials: as §1
Test [8] in a line: qHTS of pediatric cancer cell lines to identify multiple opportunities for drug repurposing: Primary screen for A673 cells (AID 1347092). Further: nearly all actives have a fitted effect of over 45% in size. Summed up:
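Titration-based qHTS on A673 cells: MIPE compounds spanned 11 points (0.78 nM to 46 µM final), NPC compounds 8 points (0.59 nM to 46 µM final). Viability after 48 h was measured by ATP luminescence.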

Test [9] can be described thus: qHTS of pediatric cancer cell lines to identify multiple opportunities for drug repurposing: Primary screen for SK-N-MC cells (AID 1347093). The essentials: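 Metabolically active cells were quantified by ATP-dependent luminescence (CellTiter-Glo, 15 min at room temperature) following 48 h treatment. Cells had been plated at 500-1,000 per well and settled for 5 h beforehand.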

Test [10] is described as follows: qHTS of pediatric cancer cell lines to identify multiple opportunities for drug repurposing: Primary screen for BT-37 cells (AID 1347094). Summed up: (§2)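 Cells seeded at 500-1,000 cells/well in growth media, rested 5 hours at 37 degrees C, 5% CO2, then dosed; MIPE compounds at 11-point (from 0.78 nM) and NPC at 8-point (from 0.59 nM) final concentrations. Viability by CellTiter-Glo luminescence after 48 hours.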

The nature of test [11]: qHTS of pediatric cancer cell lines to identify multiple opportunities for drug repurposing: Primary screen for NB-EBc1 cells (AID 1347095). Summed up:
as §2

Test [12] can be described thus: qHTS of pediatric cancer cell lines to identify multiple opportunities for drug repurposing: Primary screen for U-2 OS cells (AID 1347096). Further: nearly all actives have a fitted effect of over 50% in size. The essentials: (§3)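 Cells (500-1,000/well) in growth media were settled 5 h at 37 degrees C, then given compounds for 48 h. Viability was read as CellTiter-Glo luminescence. Primary runs used MIPE at 11 points (0.78 nM-46 µM) and NPC at 8 points (0.59 nM-46 µM); follow-ups used 11 points.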

The nature of test [13]: qHTS of pediatric cancer cell lines to identify multiple opportunities for drug repurposing: Primary screen for Saos-2 cells (AID 1347097). Further: nearly all actives have a fitted effect of over 40% in size. The essentials: as §2
Test [14] is described as follows: qHTS of pediatric cancer cell lines to identify multiple opportunities for drug repurposing: Primary screen for SK-N-SH cells (AID 1347098). Further: nearly all actives have a fitted effect of over 65% in size. The essentials:
(§4)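 Cells (500-1,000/well) rested 5 h, then received compounds for 48 h; metabolically active cells were measured by CellTiter-Glo luminescence. Final concentrations spanned up to 46 µM (MIPE, 11-point) or 0.59 nM-46 µM (NPC, 8-point) in primary screens, 11-point in follow-ups.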

Test [15] in a line: qHTS of pediatric cancer cell lines to identify multiple opportunities for drug repurposing: Primary screen for NB1643 cells (AID 1347099). Further: nearly all actives have a fitted effect of over 50% in size. Summed up:
as §2

Test [16] can be described thus: qHTS of pediatric cancer cell lines to identify multiple opportunities for drug repurposing: Primary screen for LAN-5 cells (AID 1347100). The essentials:
as §3

Test [17] in a line: qHTS of pediatric cancer cell lines to identify multiple opportunities for drug repurposing: Primary screen for BT-12 cells (AID 1347101). Further: nearly all actives have a fitted effect of over 25% in size. Summed up:
as §4

Test [18] is described as follows: qHTS of pediatric cancer cell lines to identify multiple opportunities for drug repurposing: Primary screen for Rh18 cells (AID 1347102). Further: nearly all actives have a fitted effect of over 65% in size. Summed up: as §3
The nature of test [19]: qHTS of pediatric cancer cell lines to identify multiple opportunities for drug repurposing: Primary screen for OHS-50 cells (AID 1347103). Further: nearly all actives have a fitted effect of over 40% in size. Summed up:
as §4

Results filed as inconclusive are left out. Activity calls are given as the source filed them. Unless noted, the call rests on the fitted dose curve; in most records, active means well fitted curve in the direction sought with a large enough effect; inconclusive means small, poorly fitted or top-dose-only effect, or another doubt; inactive means no such curve, though single readings can be large; an effect the other way counts as inactive or inconclusive.
Potency means the concentration at half of the fitted maximal effect.

Chain of Nucleoprotein (Lymphocytic choriomeningitis virus (strain Armstrong)) (P09992 whole entry, looked up): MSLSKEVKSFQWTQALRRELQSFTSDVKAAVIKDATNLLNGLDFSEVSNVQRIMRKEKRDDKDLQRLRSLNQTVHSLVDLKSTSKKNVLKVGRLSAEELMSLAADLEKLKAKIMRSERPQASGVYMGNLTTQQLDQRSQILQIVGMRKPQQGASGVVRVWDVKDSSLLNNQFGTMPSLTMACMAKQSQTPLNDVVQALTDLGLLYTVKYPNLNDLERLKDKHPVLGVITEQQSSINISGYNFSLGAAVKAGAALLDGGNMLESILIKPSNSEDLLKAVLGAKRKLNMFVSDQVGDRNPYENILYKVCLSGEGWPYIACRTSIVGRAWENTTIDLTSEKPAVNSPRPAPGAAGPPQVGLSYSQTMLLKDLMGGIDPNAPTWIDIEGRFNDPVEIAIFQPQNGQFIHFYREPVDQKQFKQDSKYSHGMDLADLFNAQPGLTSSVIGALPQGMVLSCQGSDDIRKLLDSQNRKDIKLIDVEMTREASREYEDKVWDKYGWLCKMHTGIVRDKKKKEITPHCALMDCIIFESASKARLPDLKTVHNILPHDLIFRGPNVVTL

Consider `CC1=C(C(=O)O)N2C(=O)[C@@H](N)[C@H]2SC1`, for which the Potency result in [1], in test [2], in [3], in test [4], in [5] and in test [6] was “inactive” each time. For the same molecule, the Potency result in test [7], in test [8], in test [9], in test [10], in test [11] and in test [12] was “inactive” in each case. In addition, the Potency entry in test [13], in [14], in [15], in test [16], in test [17] and in test [18] was “inactive” each time. Also, the Potency result in test [19] was “inactive”.
Regarding `CC(C)N[C@@H]1CCn2c(=O)[nH]c3cccc(c32)[C@@H]1O`, the Potency in [1] is 8630 nM (active); in test [2] it was 19300 nM (active); in [3], 4850 nM (active); in [4], 2730 nM (active); in test [6], 1180 nM (active); in test [7], 6620 nM (active). The Potency in [8] is 833 nM (active); in test [9], 1050 nM (active); in [10], 27300 nM (active); in test [12], 11800 nM (active); in [14], 8570 nM (active); in test [15], 4180 nM (active). Further, the Potency in [16] was 743 nM (active); in [17], 3060 nM (active); in [18], 4690 nM (active); in test [19], 1370 nM (active). The Potency entry in [5] and in [11] was “inactive” throughout.
Take `CS(=O)(=O)c1ccc(C(=O)C2C(=O)CCCC2=O)c([N+](=O)[O-])c1`: the Potency result in test [1], in test [2], in test [3], in [4], in test [5] and in test [6] was “inactive” in each case. Also, the Potency entry in test [7], in [8], in test [10], in test [11], in test [12] and in test [14] was “inactive” in each case. Further, the Potency result in test [16], in test [17], in test [18] and in test [19] was “inactive” throughout. For the same molecule, the Potency in [9] and in test [15] was 1 nM (active) throughout.
As for `CSCC[C@@H](NC(=O)[C@@H](Cc1ccccc1)NC(=O)CNC(=O)CNC(=O)[C@@H](N)Cc1ccc(O)cc1)C(=O)O`, the Potency entry in [1], in test [2], in [3], in test [4], in test [5] and in test [6] was “inactive” in each case. The Potency result in [7], in [8], in test [9], in test [10], in [11] and in [13] was “inactive” each time. Moreover, the Potency entry in test [14], in test [15], in test [16], in test [17], in test [18] and in [19] was “inactive” throughout.
`CC(O)CN1CCN(CC(=O)[O-])CCN(CC(=O)[O-])CCN(CC(=O)[O-])CC1.[Gd+3]` (stereo unspecified): the Potency entry in test [1], in test [2], in [3], in test [4], in test [5] and in test [6] was “inactive” in each case. Moreover, the Potency result in [7], in test [8], in test [9], in [10], in test [11] and in test [13] was “inactive” throughout. The Potency result in test [14], in test [15], in [16], in [17], in test [18] and in [19] was “inactive” in each case.
Turning to `O=C(O)c1cc(Oc2ccc(C(F)(F)F)cc2Cl)ccc1[N+](=O)[O-]`, the Potency entry in test [1], in test [2], in test [3], in [4], in test [5] and in test [6] was “inactive” each time. The Potency result in test [7], in test [8], in test [9], in test [10], in test [11] and in test [12] was “inactive” in each case. Further, the Potency entry in test [14], in test [15], in test [16], in test [17], in [18] and in [19] was “inactive” each time.
Consider `CN(C)NC(=O)CCC(=O)O`, for which the Potency result in [1], in test [2], in [3], in [4], in test [5] and in test [6] was “inactive” each time. In addition, the Potency result in test [7], in test [8], in test [9], in test [10], in [11] and in test [12] was “inactive” each time. Further, the Potency result in test [14], in test [16], in test [17] and in test [18] was “inactive” each time.
`O=S(=O)(O)C(F)(F)C(F)(F)C(F)(F)C(F)(F)F`: the Potency result in test [1], in test [2], in test [3], in test [4], in test [5] and in test [6] was “inactive” each time. For the same molecule, the Potency entry in test [7], in test [8], in test [9], in [10], in [11] and in test [12] was “inactive” each time. The Potency entry in test [14], in test [15], in [16], in [17], in test [18] and in test [19] was “inactive” each time.
For `Cc1[nH]nc2ccc(-c3cncc(OC[C@@H](N)Cc4c[nH]c5ccccc45)c3)cc12`, the Potency in test [1] is 485 nM (active); in test [2], 172 nM (active); in [3], 432 nM (active); in [4] it was 243 nM (active); in test [5], 1860 nM (active); in test [6], 1870 nM (active). The Potency in test [7] was 1050 nM (active); in test [8] it was 118 nM (active); in [9], 264 nM (active); in [10] it was 1530 nM (active); in test [11], 1660 nM (active); in test [14], 304 nM (active). Also, the Potency in test [16] is 166 nM (active); in test [17], 1530 nM (active); in test [18], 2960 nM (active); in [19], 1530 nM (active). In addition, the Potency result in test [12] is “inactive”.
As for `O=c1[nH]c2ccc(Cl)cc2c(N[C@@H]2CN3CCC2CC3)c1-c1nc2ccccc2[nH]1`, the Potency in test [1] was 1220 nM (active); in test [2], 122 nM (active); in test [3], 217 nM (active); in [4], 863 nM (active); in test [5] it was 930 nM (active); in test [6], 743 nM (active). In addition, the Potency was 46.9 nM (active) in test [7]; 296 nM (active) in test [8]; 33.2 nM (active) in test [9]; 5440 nM (active) in test [10]; 41.8 nM (active) in test [11]; 187 nM (active) in test [12]. For the same molecule, the Potency is 418 nM (active) in test [13]; 9610 nM (active) in [14]; 526 nM (active) in [15]; 148 nM (active) in [16]; 15300 nM (active) in test [17]; 109 nM (active) in [19].
Turning to `CCN(CC)C(=O)c1ccc(C2=CC3(CCNCC3)Oc3cccc(O)c32)cc1`, the Potency result in test [1], in [2], in test [3], in [4], in [5] and in test [6] was “inactive” each time. For the same molecule, the Potency result in test [7], in test [8], in [9], in [10], in test [11] and in test [12] was “inactive” throughout. Besides, the Potency entry in test [13], in [14], in test [16], in test [17] and in test [18] was “inactive” in each case.
On to `Cc1nc(-c2ccc(-c3ccc(C(=O)N4CCc5cc6c(cc54)C4(CCN(C)CC4)CO6)cc3)c(C)c2)no1`, for which the Potency result in [1], in [2], in test [3], in test [4], in test [5] and in test [6] was “inactive” each time. Further, the Potency result in [7], in test [8], in [9], in test [10], in test [11] and in test [12] was “inactive” throughout. Besides, the Potency result in test [13], in test [15], in test [16], in test [17], in test [18] and in [19] was “inactive” throughout.
For the molecule `O=C(O)COc1nc(Cl)c(Cl)cc1Cl`, the Potency entry in test [1], in test [2], in test [3], in test [4], in test [5] and in test [6] was “inactive” throughout. Further, the Potency result in test [7], in [8], in [10], in test [11], in [12] and in test [14] was “inactive” in each case. The Potency entry in test [15], in test [16], in test [18] and in test [19] was “inactive” each time. Further, the Potency in [9] and in test [13] was 1 nM (active) throughout.
